This note sets out measurements from PubChem BioAssay.

This experiment is described as follows: probe aLAP1 signal on lysate-treated microarray – cell lysate, small-molecule microarray, COS7 lysate, primary screen (AID 1124).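 Also: lysate comes from COS7 cells expressing LAP1 and is applied at 0.3 µg/mL; score merges spot fluorescence near 667 nm with signal-to-noise over triplicate slides.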 The following applies: probe aLAP1, fluorescence, higher = more signal.
The compound `COc1ccc([C@H]2OC[C@@H]3C[C@@H](Cc4ccccc4)C(=O)N32)cc1` gave a composite z-score of -0.123.
`COCCCNC(=O)[C@@H]1c2ccccc2C(=O)N(Cc2ccccc2Cl)[C@H]1c1ccc(CO)cc1` came in with a composite z-score of -0.503.
`O=C1C2C=CC(C(O)c3cccc4ccccc34)N(Nc3ccccc3F)C2C(=O)N1c1ccccc1` (stereo not given): the composite z-score turned out to be 0.491.
With `COC(=O)[C@@]1(CCS(=O)(=O)c2ccccc2)N=C(c2ccc(OCCCO)cc2)O[C@H]1c1ccccc1CN=[N+]=[N-]`, the composite z-score came to 0.372.
`C=C[C@H](OC)[C@@H](OC(=O)Nc1ccc(OC)cc1)c1ccc(O)c(F)c1` displayed a composite z-score of 0.953.
In turn, `C=CCC(OC(C)=O)[C@@H]1[C@@H](N(Cc2ccc(-c3ccccc3)cc2)C(=O)c2cccc3ccccc23)c2cc(OCCCO)ccc2N1C(=O)c1ccc(-c2ccccc2)cc1` (stereo not given in full) returned a composite z-score of 0.674.
For `C=CCOC(=O)[C@H]1[C@@H]2C(=O)O[C@@H](c3ccccc3)[C@@H](c3ccccc3)N2[C@@H](c2ccc(OCCOC(=O)[C@H]3C[C@H]4C(=O)N[C@@H](CCCC[N+](C)(C)C)C(=O)N4[C@H]3c3ccc(O)cc3)cc2)[C@]12C(=O)Nc1ccc(I)cc12` the value was -0.432; for `COC(=O)[C@@]1(Cc2ccc(OC)cc2)[C@@H]2C(=CC(=O)[C@H]2CC(=O)C(=O)N2CCCC2)CN1C(=O)c1ccccc1`, 0.0014.
For `C[C@H]1NC(=O)[C@@]23C(=O)N[C@@H](Cc4ccccc4)C2[C@H](C)[C@@]2(C)O[C@H]2C3/C=C/C/C=C\CNC(=O)[C@@H]2CCCN2C1=O` (stereo not given in full), the composite z-score is -0.301.
In turn, `O=C(OCc1ccccc1)C1=CCC2c3[nH]c4ccccc4c3C(=O)C1N2S(=O)(=O)c1ccccc1[N+](=O)[O-]` (stereo not given) showed a composite z-score of 0.335.
